Most compounds without a hit are left out; they make up all but 6% or so of the library.
D3 ag: qHTS of D3 Dopamine Receptor Agonist: qHTS; D(3) dopamine receptor (Homo sapiens), P35462; hit rate 0.58% among 410,000; D3R DiscoveRx beta-arrestin cells, luminescence, 90 min; AID 652048, 2013; max activation, %; in the data active = max activation above about 30%; also: 0% is about no effect
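Cells at 1500/well, incubated overnight, then treated with pinned compounds (dopamine as control) for 90 min at 37 degrees C. DiscoveRx reagent added for 30 - 60 minutes at room temperature; luminescence read.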
D1 ag: Allosteric Agonists of the Human D1 Dopamine Receptor: qHTS; AID 504660, 2011; activation, % at 2 µM; D(1A) dopamine receptor (Homo sapiens), P21728; hit rate 1% among 360,000; HEK293 T-REx D1 cells, calcium flux, agonist mode; in the data active = activation above about 30%; also: 0% is about no effect
Target sequence (P21728 whole entry, looked up): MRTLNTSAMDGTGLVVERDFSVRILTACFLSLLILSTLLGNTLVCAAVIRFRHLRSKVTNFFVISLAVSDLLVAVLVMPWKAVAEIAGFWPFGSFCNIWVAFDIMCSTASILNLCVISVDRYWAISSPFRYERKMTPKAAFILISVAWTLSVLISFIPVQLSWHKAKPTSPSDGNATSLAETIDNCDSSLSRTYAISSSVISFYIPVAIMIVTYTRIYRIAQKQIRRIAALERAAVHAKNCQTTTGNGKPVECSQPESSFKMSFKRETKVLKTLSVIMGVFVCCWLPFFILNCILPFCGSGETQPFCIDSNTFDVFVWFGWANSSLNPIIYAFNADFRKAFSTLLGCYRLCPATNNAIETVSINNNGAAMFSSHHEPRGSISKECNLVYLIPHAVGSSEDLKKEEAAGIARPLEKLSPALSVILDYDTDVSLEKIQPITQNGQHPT
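Tetracycline-induced HEK293 TREx D1 cells, force-coupled to calcium signalling, were dye-loaded with a no-wash calcium kit. Compound was pin-added after a 10 s baseline. Fluorescence was read kinetically at 1 cycle/s for 180 s, with calcium rises flagged as agonism.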
D1 antagonist: Antagonist of Human D 1 Dopamine Receptor: qHTS; D(1A) dopamine receptor (Homo sapiens), P21728; HEK293 TREx D1 cells, calcium flux, dopamine EC80; stronger effect = lower value; activity change, negative = inhibition, % at 10 µM; hit rate 3.2% among 360,000; AID 504652, 2011; in the data active = activity change below about -30%; also: % is scaled to controls: 0 for no effect and ±100 for the full control effect
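HEK293 T-REx cells expressing inducible, force-coupled D1 receptor; no-wash Ca dye, 30–90 min RT. Cmpd → 180 s read at 1 Hz → EC80 DA → 180 s read.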
D1 potentiator: Potentiators of Human D1 Dopamine Receptor: qHTS. HEK293 TREx D1 cells, calcium flux, dopamine EC20 potentiation. potentiation, % at 10 µM. AID 504651, 2011. hit rate 0.036% among 360,000; in the data active = potentiation above about 30%; also: 0% is about no effect
D3 antag: qHTS of D3 Dopamine Receptor Antagonist: qHTS | D(3) dopamine receptor (Homo sapiens), P35462 | D3R cells, DiscoveRx beta-arrestin luminescence, antagonist mode; stronger effect = lower value | max response, negative = inhibition, % | hit rate 2.5% among 360,000; in the data active = max response below about -50%; inconclusive = no clear call, values can overlap the other calls; also: % is scaled to controls: 0 for no effect and ±100 for the full control effect
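Cells expressing the human receptor were seeded at 1500 cells/well, incubated overnight at 37 degrees C in 5% CO2, then exposed to library compounds with dopamine controls for 90 minutes at 37 degrees C before luminescent detection.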
Starred values were filed as active, the others as inactive; ? = inconclusive; . = no result given.

SMILES	D3 ag	D1 ag	D1 antagonist	D1 potentiator	D3 antag
O=S(=O)(Nc1ccc(N=Nc2ccccc2)cc1)c1ccccc1	-12.0	1.0	23.4	-0.9	-52.2*
COc1cc(CNC(C)C)c(Br)cc1OC1CCCC1	-4.6	7.8	-48.5*	-10.2	12.6
CC(=O)OCC1(C)CN(c2ccccc2)N(C(C)=O)C1=O (centres undefined)	-0.4	3.6	-3.0	-0.9	-10.2
Cn1c(C(=O)NCc2ccccc2Cl)cc2sc(Cl)cc21	-3.0	3.1	-29.1	-8.3	.
COc1ccc(/C=C/C(=O)Nc2ccccc2C(=O)NCC(c2ccc(OC)cc2)N(C)C)cc1 (centres undefined)	-28.8	6.7	-7.3	-7.7	-95.9*
COc1ccc(-c2nc(CSc3nc4ncccc4[nH]3)c(C)o2)cc1OC	2.2	-0.3	-1.8	-1.6	.
CC(=O)NC(c1ccco1)c1cc(Cl)c2cccnc2c1O (centres undefined)	.	-0.5	-10.7	-7.0	.
O=C(COc1ccc(C(=O)c2ccccc2)cc1)NCc1ccc(F)cc1	-2.9	15.7	-38.9*	-3.1	-14.3
Cc1ccc(-c2cc(Cc3ccc(F)cc3)c(=O)[nH]n2)cc1	3.8	-0.2	-47.3*	-10.9	21.4
Nc1ncnc2c1ncn2[C@@H]1O[C@H](C(=O)N[C@H]2c3ccccc3C[C@H]2OC=O)[C@@H](O)[C@H]1O	4.7	.	.	.	6.4
CC1=NNC(=O)C(CC(=O)Nc2ccc(Cl)c(Cl)c2)C1 (centres undefined)	-4.3	2.6	-35.5*	-5.5	15.4
CC1CCCC(NC(=O)c2cccs2)C1C (centres undefined)	2.1	0.0	7.4	-4.8	-2.2
Cc1ccc(Cl)cc1NC(=O)Nc1nnc(N(C)Cc2ccccc2)s1	-7.6	0.5	-8.3	-1.9	.
COc1nsnc1N1CCOCC1	0.0	0.9	9.8	3.2	13.8
CCN(CC)CCOc1ccc2nc(N(C)C)sc2c1	0.7	6.9	-3.9	-0.7	-59.3*
Cc1c(Cl)cccc1NC(=S)NC1CCN(Cc2ccccc2)CC1	-12.7	14.6	-32.9*	-6.1	-72.4*
CCOc1ccc(CNCCSc2nnnn2C)cc1OC	0.0	-1.4	-9.9	-0.6	.
CCCCCN1C=CC=C/C1=C\C=C(C#N)C#N	3.4	71.2*	1.6	3.9	-11.4
Nc1nonc1-n1nnc(C(=O)N/N=C/c2ccc(Br)cc2)c1-c1ccc2c(c1)OCO2	6.7	47.1*	58.7	5.9	7.3
COc1cc(CN(C(=O)COc2ccc(C)c(C)c2)c2ccccn2)cc(OC)c1OC	1.7	3.5	0.7	0.8	.
CC1=C(C(=O)Nc2ccc(C)cc2C)C(c2ccc([N+](=O)[O-])cc2)n2ncc(C(=O)Nc3ccc(F)cc3)c2N1 (centres undefined)	4.1	3.3	-1.4	0.3	.
O=C(c1cccnc1)N1CCN(CCCc2ccccc2)CC1	51.6*	1.7	-6.0	-2.7	5.4
Fc1cccc(Cl)c1CSc1nnc(CNc2ccccc2)o1	-5.7	-0.1	-40.7*	-11.9	1.4
COc1ccc(NCc2nnc3n2CCCCC3)c(OC)c1	2.6	-0.7	-16.2	-2.0	.
CC1(C(=O)NCc2ccccc2)Cc2c(-c3ccc(C(N)=O)cc3)ccnc2O1 (centres undefined)	58.5*	.	.	.	?
SMILES	D3 ag	D1 ag	D1 antagonist	D1 potentiator	D3 antag
O=C(Nc1nc2c(ccc3ccccc32)s1)c1ccco1	-5.0	0.5	9.5	-9.7	-16.5
CCN(CCCNC(=O)c1nn(C)c2c1CS(=O)(=O)c1ccccc1-2)Cc1ccccc1	-21.9	0.1	-22.2	-1.2	-55.9*
CCN(c1ccccc1)c1nnc(NC(=O)Nc2ccc(C)cc2)s1	3.3	-2.4	-34.5*	-2.8	.
COc1cc(/C=N/NC(=O)c2ccc(N)cc2)ccc1OC(=O)c1cccc(C)c1	14.8	3.6	-40.7*	2.1	31.6
CCc1ccc2occ(CC(=O)Nc3c(C(=O)c4ccc(C)cc4)oc4ccccc34)c2c1	6.2	-1.2	-8.7	-1.3	.
COc1ccccc1CNC1CCN(Cc2ccccc2)CC1	-7.8	3.8	-3.2	-3.1	0.0
CCOc1cccc(-c2c(C(=O)N/N=C/c3ccsc3)nnn2-c2nonc2N)c1	7.2	72.4*	45.3	29.5	-22.2
Cn1c(-c2ccccc2)cc2onc(-c3ccccc3)c2c1=O	0.0	12.7	4.6	-6.4	-68.5*
O=c1oc2cc(O)ccc2cc1-c1ccccc1	-12.4	1.8	-3.3	2.2	17.1
O=C(Nc1nnc(S(=O)(=O)N2CCCC2)s1)c1ccccc1Cl	0.6	1.1	6.6	-0.6	9.4
Cc1cc2c(s1)c1cnn(Cc3ccc(F)c(C)c3)c(=O)c1n2C	.	8.3	-2.3	6.3	.
Cc1cccc(C(=O)O[C@H]2[C@H](Cc3ccccc3)NS(=O)(=O)[C@H]3CC4C=C[C@]23O4)c1	12.5	.	.	.	3.8
Cc1ccc(S(=O)(=O)N2CCN(c3ccccc3)CC2)cc1C(N)=O	34.5*	1.4	0.0	-0.1	19.5
COc1ccc(C(CNC(=O)c2oc3ccc(Cl)cc3c2C)N2CCCCC2)cc1 (centres undefined)	-17.9	3.5	20.9	5.7	-103.3*
Cc1ccccc1S(=O)(=O)NC(=O)C1(C)CCN1C(=O)Cc1cccs1 (centres undefined)	-2.1	.	.	.	-0.1
O=C(O)c1ccc2c(c1)C(=O)N([C@H](Cc1c3ccccc3cc3ccccc13)C(=O)O)C2=O	.	0.9	-12.2	-4.7	.
CCOC(=O)[C@@H]1[C@H]2COc3ccccc3[C@H]2N2C(=O)N(c3ccc(Cl)cc3)C(=O)[C@]12C	-9.2	3.5	9.7	5.8	4.7
C(=C\c1ccccc1)/CN1CCN(C(CCc2ccccc2)c2nnnn2-c2ccc3c(c2)OCCO3)CC1 (centres undefined)	-12.4	.	.	.	-109.6*
c1ccc2c(c1)nc(NCc1ccc3c(c1)OCO3)n2CCN1CCOCC1	-3.1	0.4	-30.1*	-6.7	-19.6
CCOC(=O)[C@H]1[C@H]2COc3ccc(OC)cc3[C@@H]2N2C(=O)CN(Cc3ccco3)C(=O)[C@@]12C	-27.5	-1.3	.	6.8	-11.0
CCOC(=O)N1CCN(CC(O)COc2ccccc2C(C)(C)C)CC1 (centres undefined)	0.1	7.4	-8.3	1.4	-28.2

Screens: PubChem, National Center for Advancing Translational Sciences (NCATS)
